Compounds with a hit are over-represented: about 14% of the library has one in this group of screens.
MARV entry inh: qHTS for inhibitors of binding or entry into cells for Marburg Virus. Potency, µM (highest dose often 37.8 µM), without a hit: at the highest dose activity change, negative = inhibition, actives largely listed as inhibitors. 300,000 tested, 1.8% active. Marburg virus pseudotyped entry inhibition, cell reporter; calls by dose curve; tested in HEK293 cells; further: potency means the concentration at half of the fitted maximal effect
HCV inh: qHTS Assay for Inhibitors of Hepatitis C Virus (HCV); Huh7.5.1 HCVcc-Cre infection, luciferase reporter, 44 h; Potency, µM (top dose mostly 41.8 µM), without a hit: at the highest dose activity change, negative = inhibition, usual class: inhibitors; AID 651820, 2012; 340,000 tested, 3.4% active; further: potency means the concentration at half of the fitted maximal effect
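After 44 h co-culture of compound, cells and HCVcc-Cre (~0.5 moi), substrate is added for 15 min at room temperature and luciferase measured over 15 sec. Cells were seeded at 1,000/well and pre-cultured 4 h.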
Pf growth 96h: Primary qHTS for delayed death inhibitors of the malarial parasite plastid, 96 hour incubation; Potency, µM (series often up to 28.7 µM), for inactives: at the top dose activity change, negative = inhibition, most hits filed as inhibitors; P. falciparum luciferase reporter growth, 96 h; 320,000 tested, 6.9% active; further: potency means the concentration at half of the fitted maximal effect
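P. falciparum expressing integrated firefly luciferase grown in erythrocytes (2% hematocrit, 0.05% parasitemia final) with compounds for 96 hours at 37 C, 5% CO2. Growth inhibition read as loss of luminescence after adding luciferase detection reagent.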
Lassa entry inh: qHTS for Inhibitors of binding or entry into cells for Lassa Virus; 300,000 tested, 1.2% active; Potency, µM (doses to about 37.9 µM), without a hit: top-dose activity change, negative = inhibition, actives largely listed as inhibitors; Lassa virus pseudotype entry inhibition, cell reporter; calls by dose curve; tested in HEK293 cells; further: potency means the concentration at half of the fitted maximal effect; nearly all actives have a fitted effect of over 50% in size
HCMV inh: qHTS Assay for inhibitors of the human cytomegalovirus (HCMV). HFF cells, HCMV-luciferase reporter, 72 h; active compounds read low. activity change, negative = inhibition, % at 57.5 µM. 410,000 tested, 4.5% active. AID 1259415, 2018; in the data active means activity change below about -60%; inconclusive means no clear call, values can overlap the other calls; inactive means above about -39%
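Compounds were evaluated in HFFs infected with an HCMV luciferase reporter virus (MOI 1 PFU/cell). Luciferase in lysates collected 72 h post infection served as the replication measure.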
Pf growth 48h: Primary qHTS for delayed death inhibitors of the malarial parasite plastid, 48 hour incubation; Potency, µM (highest dose often 28.7 µM), for inactives: at the highest dose activity change, negative = inhibition, usual class: inhibitors; 310,000 tested, 5.9% active; P. falciparum luciferase growth in erythrocytes, 48 h; further: potency means the concentration at half of the fitted maximal effect
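Parasite viability was followed by luminescence of a genomically integrated firefly luciferase. Cultures held 0.1% parasitemia at 2% hematocrit (final), incubated under 5% CO2 at 37 C.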
Active calls of the source: *; ? = inconclusive; · = no result shown; [ ] = another dose, or the depositor's remark. Unless noted, the call rests on the fitted dose curve; in most records, active means well fitted inhibition curve with a large enough effect; inconclusive means small, poorly fitted or top-dose-only effect, or another doubt; inactive means no such curve, though single readings can be large or run the other way. On the % scale 0 is the no-effect control and ±100 the full control effect.

SMILES | MARV entry inh | HCV inh | Pf growth 96h | Lassa entry inh | HCMV inh | Pf growth 48h
CCN(CC)c1ccc(N=Cc2ccc(N(CC)CC)cc2O)cc1 | -8% | -13% | · | · | -25 | 1.2µM*
Cc1ccc(CCNC(=O)C2CCN(S(=O)(=O)c3ccc4c(c3)CCC(=O)N4)CC2)cc1 | 0% | 2% | -26% | 0% | 9 | -9%
Cc1ccc(Oc2nnc(-c3cccs3)c3ccccc23)cc1 | 25% | 6% | 82% | 15% | -21 | 16%
CC(NC(=O)c1ccccc1OC(F)F)c1ccc(-n2ccnc2)cc1 (stereo not drawn) | 3% | 15% | 12µM* | 0% | 6 | ?
COc1ccc2ccc(O)c(CN3CC=C(c4ccccc4)CC3)c2c1 | · | -15% | ? | · | -35 | 1.7µM*
COc1cc(/C=N/NC(=O)c2cccs2)ccc1OCc1ccccc1 | 2% | 9% | ? | 19% | 15 | ?
CCOc1ccc(N2C(=O)S/C(=C\c3cccn3C)C2=O)cc1 | 1% | -23% | 2.9µM* | -26% | 41 | 3.3µM*
CC(NC(=O)CCCCCNC(=O)N1CCn2c1nc1ccccc12)c1ccccc1 (stereo not drawn) | · | 14% | ? | · | -73* | ?
Nc1nc(N)c(N=Nc2ccc(SCC(=O)O)cc2)c(=O)[nH]1 | · | -6% | 9% | · | -29 | 20%
CCOC(=O)c1ccc(N=Cc2c(O)c3ccccc3oc2=O)cc1 | -14%[46.1 µM] | 2% | ? | 14%[46.1 µM] | 10 | 19%
CCCCCCn1nc(C(=O)OCC(=O)c2c(N)n(C)c(=O)n(C)c2=O)c2ccccc2c1=O | ? | ? | 13µM* | ? | -18 | 12µM*
CC1CCN(CCCN2C(=O)C3C(C(=O)Nc4ccc(Cl)cc4)C4C=CC3(O4)C2C(=O)NC2CCCCC2)CC1 (stereo not drawn) | 0%[46.1 µM] | ? | ? | 16%[46.1 µM] | ? | ?
CCN1C(=O)c2ccccc2Sc2ccc(NC(=O)COc3ccc(Cl)cc3)cc21 | · | · | · | -23%[46.1 µM] | -30 | ·
C=CCNC(=S)NNC(=O)c1ccncc1 | · | 14% | -5% | · | -64* | 30%
Cn1c(=O)n(C)c2cc(N3CCCCC3)c(NC(=O)c3ccc(Cl)cc3)cc21 | 1%[46.1 µM] | · | · | -17%[46.1 µM] | 4 | ·
CC(=O)[C@@]1(O)C(C)CC2C3C=C(C)C4=Cc5c(cnn5-c5ccccc5)C[C@]4(C)C3C(O)C[C@@]21C (stereo partly drawn) | 7.9µM* | 7.1µM* | 10µM* | ? | ? | 5.2µM*
CN(Cc1ccc(F)cc1)C(=O)c1cccc(S(=O)(=O)N2CCN(c3ccccc3)CC2)c1 | ? | 13µM* | ? | ? | -27 | 9.3µM*
O=C(c1cccc(S(=O)(=O)N2CCN(c3ccccc3)CC2)c1)N1CCCC(C(F)(F)F)C1 (stereo not drawn) | ? | ? | -2% | ? | -91* | ?
Cc1cnc(C(=O)OCC(=O)N2CCN(C(=O)c3ccco3)CC2)cn1 | -4% | 32% | 5.2µM* | 20% | 3 | -1%
COc1cc(NC(=O)C2CCN(S(=O)(=O)c3ccc4[nH]c(=O)oc4c3)CC2)cc(OC)c1 | 13%[46.1 µM] | 17% | ? | ? | -39 | -43%
CCc1ccc(NC(=O)C2CCN(S(=O)(=O)c3cccs3)CC2)cc1 | -9%[46.1 µM] | 4.5µM* | 220% | ? | -65* | ?
COc1cccc(C(=O)NNC(=O)Cc2ccc(Cl)cc2)c1 | -8% | -4% | 2.9µM* | -9% | ? | 5%
Cc1oc(-c2cccs2)nc1CNC[C@H]1O[C@@H](n2cnc(C(N)=O)n2)[C@H](O)[C@@H]1O | · | 37% | · | · | -5 | ·
CCCn1nnc(NC(=O)/C=C/c2ccccc2)n1 | 25%[46.1 µM] | -2% | 15% | -23% | 31 | 0%
CN(/N=C\c1ccc(O)c(O)c1)c1nc(-c2ccccc2)cc(-c2ccccc2)n1 | ? | 11µM* | ? | ? | 94 | 10µM*
COc1ccccc1C(=O)Nc1cccc(C(=O)OCc2cc(=O)n3nc(C)sc3n2)c1 | · | · | · | 3%[46.1 µM] | 69 | ·
CC(=O)NCc1cc(-c2nn(C)c(=O)c3ccccc23)ccc1C | 10% | 5% | · | -3% | 133 | -3%

Screens: PubChem, National Center for Advancing Translational Sciences (NCATS)
